The values below come from publication PMC6919601, “Identification of Plasmodium dipeptidyl aminopeptidase allosteric inhibitors by high throughput screening” (PLoS ONE, 2019).

The campaign covered roughly 110,000 compounds. About 230 (0.21%) showed an effect of 50% or more. Shown is part of a subset that was picked to be rich in strong results.
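Note: 30 min substrate incubation versus DMSO and 10 µM JCP410 controls.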

Chain of DPAP1 (Q8IIJ9 whole entry, looked up): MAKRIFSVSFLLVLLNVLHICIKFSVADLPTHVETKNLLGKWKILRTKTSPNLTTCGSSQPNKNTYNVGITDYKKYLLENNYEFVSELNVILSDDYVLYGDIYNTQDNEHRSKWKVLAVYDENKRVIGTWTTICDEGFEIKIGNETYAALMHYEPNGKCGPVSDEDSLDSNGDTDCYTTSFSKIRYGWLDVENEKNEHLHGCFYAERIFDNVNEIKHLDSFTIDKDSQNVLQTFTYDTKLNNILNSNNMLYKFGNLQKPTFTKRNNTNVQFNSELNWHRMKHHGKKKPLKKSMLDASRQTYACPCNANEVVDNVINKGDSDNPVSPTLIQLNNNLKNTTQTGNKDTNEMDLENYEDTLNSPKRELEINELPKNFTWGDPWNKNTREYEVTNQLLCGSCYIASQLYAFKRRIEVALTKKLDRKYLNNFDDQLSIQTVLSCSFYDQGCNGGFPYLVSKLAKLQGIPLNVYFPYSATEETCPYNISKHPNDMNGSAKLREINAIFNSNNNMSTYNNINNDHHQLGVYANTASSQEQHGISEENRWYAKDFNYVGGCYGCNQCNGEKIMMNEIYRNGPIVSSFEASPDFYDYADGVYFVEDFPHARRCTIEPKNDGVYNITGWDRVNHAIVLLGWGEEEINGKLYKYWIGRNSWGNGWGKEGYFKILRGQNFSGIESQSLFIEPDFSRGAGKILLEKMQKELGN

The test has as its target DPAP1 (Plasmodium falciparum, UniProt Q8IIJ9). Nature of the test: primary screen, percent inhibition; read by cleavage of a fluorogenic dipeptide substrate; higher = more effect of the substance. The arrangement: species or system P. falciparum D10 trophozoite lysates; single well.
With `COc1ccc(C(=O)NCc2nnc(SCC(=O)Nc3nnc(C)s3)o2)cc1`, the “% Inhibition @ 10 uM” value is given as 84%.
With `N#CC1=C2SCN(C3CCCCC3)CN2C(=O)CC1c1cccc2ccccc12` (centres unmarked), the “% Inhibition @ 10 uM” value was 53.8%.
The same measure for `Cc1nnc(NC(=O)CSc2nnc(CNC(=O)COc3ccc(Cl)cc3)o2)s1`: -5.27%; for `CC(C)c1ccc(C2C(C#N)=C(N)SC(N)=C2C#N)cc1`: 46.7%.
The same measure for `Cn1c(=O)c2c(nc(CN3CCc4ccccc4C3)n2CCCc2ccccc2)n(C)c1=O`: 59.1%; for `COc1ccc2nc3sc(C(=O)NCCC(C)C)cc3cc2c1`: -5.98%; for `O=[N+]([O-])c1ccc(CSc2ccc(Cl)cc2)cc1`: 2.22%.
Next, `Cc1nc2scc(C)n2c(=O)c1S(=O)(=O)NC1CCCCCCC1`: 72.2%; `N#CC1=C(N)SC(N)=C(C#N)C1c1cccnc1`: 0.731%.
Turning to `Cc1c(CNC2CCCc3ccccc32)c(C(=O)O)c(C)n1Cc1ccc(F)cc1` (centres unmarked), the “% Inhibition @ 10 uM” value amounted to -5.49%.
Regarding `N#Cc1c2c(c(S)sc1=N)CCCC2`, the “% Inhibition @ 10 uM” value was 59.6%.
Consider `COc1ccccc1CNC(=O)Nc1noc2c1COc1ccccc1-2`, for which the “% Inhibition @ 10 uM” value is -0.539%.
The same measure for `O=C1N=C(N2CCN(Cc3ccccc3)CC2)S/C1=C\c1ccccc1`: -2.82%.
The same measure for `Cc1ccc2c(c1)-c1onc(C(=O)NCCN(C)C)c1CO2`: -4.37%; for `CCc1nn(-c2cc(Oc3ccccc3)ncn2)c(N)c1C(N)=O`: 0.686%.
The same measure for `Nc1c(C(=O)Nc2nccs2)sc2nc(-c3cccs3)cc(C(F)(F)F)c12`: 76.8%.
With `Cc1nc(SCC(N)=O)c(C#N)c(C)c1C`, the “% Inhibition @ 10 uM” value came to -0.239%.
Next, `N#CC1=C2SCN(Cc3ccccc3)CN2C(=O)CC1c1ccc(Cl)cc1` (centres unmarked): 42.2%; `CCn1ccnc1C(O)(c1ccccc1)c1ccc(C)cc1` (centres unmarked): 4.67%.
Next, `N#CC1=C(N)SC(N)=C(C#N)C1c1cccc(Cl)c1`: 19.5%.
Next, `CSc1nc(C)cc(C(F)(F)F)c1C#N`: 4.97%; `CS(=O)(=O)N(CC(=O)Nc1ccc2c(c1)OCCO2)c1cccc(F)c1`: 69.8%; `CC(C)CCOc1ccc(C(=O)CCNC(CC(C)C)C(=O)O)cc1` (centres unmarked): 30.1%.
Take `COc1ccc(C2=N/C(=C\c3cccc(C(F)(F)F)c3)C(=O)O2)cc1OC`: the “% Inhibition @ 10 uM” value was 6.11%.
Next, `Cc1ccc2nc3c(cc(C(=O)NCC4CCCO4)c(=N)n3CCc3ccccc3)c(=O)n2c1` (centres unmarked): 0.279%.
Next, `O=C1/C(=C/c2ccc3nccnc3c2)CN(Cc2ccccc2)C/C1=C\c1ccc2nccnc2c1`: 6.89%.
Next, `Cc1ccc(S(=O)(=O)c2cc3c(=O)n4ccccc4nc3n(C)c2=N)cc1`: 57.9%; `O=C(Nc1ccccc1)N1CCN(c2ccccc2)CC1`: 1.33%.
For `COc1ccc(Cl)cc1N(CC(=O)Nc1ccc(C(C)C)cc1)S(C)(=O)=O`, the “% Inhibition @ 10 uM” value is on record as 0.324%.
Next, `Cc1ccc(-c2noc(CCC(=O)NCc3ccc(F)cc3Cl)n2)cc1`: -0.999%; `CCc1ccc2ncc(S(=O)(=O)c3ccccc3)c(N3CCCC3)c2c1`: -3.69%; `O=S(=O)(NC1CCc2ccccc21)c1ccc(-n2cnnn2)cc1` (centres unmarked): -1.07%.
The same measure for `N#CC1=C(N)SC(N)=C(C#N)C1c1ccc(Cl)c(Cl)c1`: 40.5%; for `C/N=C1/S/C(=C\c2ccc(N3Cc4ccccc4C3)cc2)C(=O)N1C`: -5.19%; for `Cc1cc(-c2ccc(C)c(S(=O)(=O)N3CCN(CCOc4ccc(Cl)cc4)CC3)c2)on1`: -5.87%.
Next, `O=C1/C(=C/c2ccc3nccnc3c2)CCC1C1CCCC1` (centres unmarked): 66.2%.
As for `COc1cc(C2C(C#N)=C(N)OC3=C2C(=O)CCC3)ccc1OCC(=O)Nc1ccc(C)cc1C` (centres unmarked), the “% Inhibition @ 10 uM” value is reported as 0.851%.
The same measure for `COc1ccc(-c2cc(-c3ccccc3)nc(S)c2C#N)cc1`: 43.3%.
Next, `COc1ccc2cc3cc(C(=O)NCCN(C)C)oc3nc2c1`: -1.54%.
For `Cn1cc(CCC(=O)NCc2ccccn2)c2ccccc21`, the “% Inhibition @ 10 uM” value is reported as 3.28%.
The same measure for `Cc1oc2ncnc(N3CCOCC3)c2c1C(=O)N(C)Cc1ccco1`: 4.76%.
The same measure for `CC(=O)c1ccc(OCCOc2ccc(C(C)=O)cc2)cc1`: -6.82%.
In the case of `O=c1oc2c(cc(NS(=O)(=O)c3ccc(F)cc3)c3ccccc32)s1`, the “% Inhibition @ 10 uM” value amounted to -2.54%.
As to `CCCCN(C)CCNC(=O)c1cc2cc3cc(OC)ccc3nc2s1`, the “% Inhibition @ 10 uM” value is on record as 83.9%.
The same measure for `COc1ccc(-n2cc(-c3ccc(C)cc3)nc2SCC(=O)NCC2CCCO2)cc1` (centres unmarked): 4.33%; for `NC(=O)c1ccc(-n2nnnc2SCc2ccc(C(=O)O)cc2)cc1`: 3.05%.
Next, `CCOc1ccc(-n2nc3ccc(NC(=O)c4ccc5c(c4)OCCO5)cc3n2)cc1`: 17.9%; `COc1ccccc1NC(=O)C1=C(C)N=C2CCCC(O)=C2C1c1ccc(OC)c(OC)c1` (centres unmarked): 2.51%; `N#Cc1c(-c2ccccc2)cc(C(F)F)nc1S`: 76.3%.
The same measure for `N#Cc1c(C(F)(F)F)cc(-c2cccs2)nc1SCC(=O)Nc1ccccn1`: 2.44%.
With `CCOc1ccc(CCNC(=O)c2noc3c2COc2ccccc2-3)cc1OCC`, the “% Inhibition @ 10 uM” value came to 80.8%.
Next, `COCCNC(=O)c1sc2ncn(CC(=O)N3CCC(C)CC3)c(=O)c2c1C`: -2.17%.
The same measure for `CCOC(=O)C1=C(CN2CCN(C(=O)OCC)CC2)NC(=O)NC1c1cccs1` (centres unmarked): -3.36%.
